This excerpt belongs to a sample that is enriched for hits.
ST2 inh: inhibitors of human ST2 (IL1RL1) binding to IL-33, primary screen, biochemical, AlphaLISA. Interleukin-1 receptor-like 1 (Homo sapiens), Q01638. AlphaLISA ST2-Fc/biotin-IL-33 interaction, 1 h. inhibition, % for hits at 17 µM. 78,000 compounds, 2.3% hits. AID 1259354, 2018; in the data active = inhibition above about 30%
Target sequence (Q01638 whole entry, looked up): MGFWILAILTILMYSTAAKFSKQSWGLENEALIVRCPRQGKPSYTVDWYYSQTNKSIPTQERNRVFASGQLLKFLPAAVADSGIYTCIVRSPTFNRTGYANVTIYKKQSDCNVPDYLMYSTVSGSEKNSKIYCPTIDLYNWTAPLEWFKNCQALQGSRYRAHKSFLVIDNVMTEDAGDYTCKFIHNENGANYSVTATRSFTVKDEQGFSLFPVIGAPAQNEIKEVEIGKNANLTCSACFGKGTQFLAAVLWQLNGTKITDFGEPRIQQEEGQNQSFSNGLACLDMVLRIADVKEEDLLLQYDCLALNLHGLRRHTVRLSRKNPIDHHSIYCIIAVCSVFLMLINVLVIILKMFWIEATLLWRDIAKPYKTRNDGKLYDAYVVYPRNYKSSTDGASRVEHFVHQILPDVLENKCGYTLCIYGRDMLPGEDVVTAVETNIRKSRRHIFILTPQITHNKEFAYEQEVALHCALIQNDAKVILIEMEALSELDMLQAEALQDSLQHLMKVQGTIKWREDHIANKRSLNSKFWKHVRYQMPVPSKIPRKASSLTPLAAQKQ
An asterisk follows results filed as active; i = inactive.

SMILES	ST2 inh
COc1ccc(CN[C@H]2C[C@H]3C(=O)NC[C@@H](CCC(=O)N4CCN(c5ccccn5)CC4)N3C2)cc1	i
O=C(Cn1cncn1)N1CCOC(CC(c2ccccc2)c2ccccc2)C1 (stereo not given)	i
O=C(NCc1ccccc1Cl)c1oc(=O)c2ccccc2c1-c1ccccc1	i
COc1ccc(N2CCCS2(=O)=O)cc1NC(=O)c1cc(Cl)ccc1OC	i
COc1ccc(-c2csc(/C(C#N)=C\c3ccc(F)cc3)n2)cc1OC	i
CCOc1ccc(C2C(C(=O)Nc3ccccn3)=C(C)NC3=C2C(=O)CC(C)(C)C3)cc1 (stereo not given)	i
O=C1NC(=O)/C(=C\c2cccc([N+](=O)[O-])c2)S1	i
Cc1ccc(CN2CC[C@H](c3nnc(-c4cccnc4)o3)C2)cc1	i
O=C1CC(Nc2ccccc2)C(=O)N1c1ccc(Br)cc1 (stereo not given)	i
COc1cc(-c2ncnn2-c2ccc(F)c([N+](=O)[O-])c2)ccc1OCc1ccccc1	i
CCN1CCCC1CNC(=O)C1c2ccccc2C(=O)N(C)C1c1cccs1 (stereo not given)	i
Cc1c(Cl)c(C)c([N+](=O)[O-])c(O)c1C=Nc1cccc(C(=O)O)c1	i
COc1coc(CN2CCCC(C(=O)c3ccc4ccccc4c3)C2)cc1=O (stereo not given)	i
COc1ccc(-n2c(N)c(C#N)c3nc4ccccc4nc32)cc1	i
COc1cccc2sc(=NC(=O)c3nc4ccccc4s3)n(C)c12	i
COC(=O)c1sc2ccccc2c1NC(=O)c1ccccc1F	i
Cc1cc2ccccc2n1CCNS(C)(=O)=O	i
Cc1ccc(OCc2cc(=O)n3oc(C)cc3n2)c(NC(=O)c2cccs2)c1	i
COc1ccc(C(=O)Nc2ccc3nn(-c4ccc(Cl)cc4)nc3c2)cc1	37%*
CCCOc1ccc(-c2nc3s/c(=C\c4cc(OC)ccc4OC)c(=O)n3n2)cc1	i
O=[N+]([O-])C1=C(Nc2ccccc2)CS(=O)(=O)C1	i
COC(=O)[C@H](Cc1ccc(OC)cc1)NC(=O)[C@H]1CN(C(=O)c2cccnc2)CCN1C(=O)c1cccs1	i
O=C(Nc1ccccc1C(=O)NCCN1CCOCC1)c1ccc(Cl)cc1Cl	i
CCOC(=O)C1(CCOc2ccccc2)CCN(S(=O)(=O)c2ccc(C)s2)CC1	i
O=C(CSc1nnc(-c2ccco2)n1-c1ccccc1)NCC1CCCO1 (stereo not given)	i
SMILES	ST2 inh
Clc1ccc2nc(-c3ccco3)c(Nc3ccc4c(c3)OCO4)n2c1	i
CCOc1ccc(NC(=O)c2ccccc2C)cc1	i
NCC1Cc2cc(-c3cnccn3)cc(Cl)c2O1 (stereo not given)	i
O=C1/C(=C/c2c[nH]c3ccccc23)CC/C1=C\c1c[nH]c2ccccc12	i
Cc1ccc(N=Cc2cc(Cl)cc([N+](=O)[O-])c2O)c(O)c1	35%*
O=[N+]([O-])c1cc([N+](=O)[O-])c2c(OCc3ccccc3)nsc2c1	43%*
COc1cccc(OCC(O)CN2CCOCC2)c1 (stereo not given)	i
COC(=O)c1c[nH]n2c(=O)c(Cc3ccccc3C)c(C)nc12	53%*
O=C(O)c1cc2c3c(c1)C1C=CCC1C(c1cccc([N+](=O)[O-])c1)N3CC1CC=CC21 (stereo not given)	40%*
COc1ccc2cc(C(=O)NC(C)=O)c(=Nc3ccc(C#N)cc3)oc2c1	37%*
COCCN=c1cc(-c2ccccc2)oc2ccc(Cl)cc12	i
COCCCNC(=O)c1cc2cc3ccc(OC)cc3nc2o1	i
CC(=O)C(Sc1nnc(-c2ccc(Cl)cc2)n1-c1ccccc1)C(=O)N(C)C (stereo not given)	i
NC(=O)c1ccccc1	i
Cc1cc(OC(C)C)nc(-c2ccccc2O)n1	i
Nc1ccc(N2C(=O)c3ccccc3C2=O)c(Cl)c1	i
CCCn1nccc1C(=O)N1CCN2CCN(C)CC2C1 (stereo not given)	i
CC(C)CCSc1nc(O)cc(=O)[nH]1	i
OCCn1c(-c2ccc(F)cc2)csc1=Nc1ccccc1	36%*
Oc1oc(-c2ccc(Cl)cc2)nc1C=Nc1cccc(F)c1	31%*
O=S(=O)(NCCC1=CCCCC1)c1cccc2cccnc12	i
O=C(c1nc(N2CCCC2)nc2c1CCCC2)N1CCN(Cc2ccc3c(c2)OCO3)CC1	32%*
COc1ccc(N2C(=O)C(N3C(=O)c4ccc([N+](=O)[O-])cc4C3=O)C2c2ccc(F)cc2)cc1 (stereo not given)	i
CC1=C(C(=O)Nc2ccc(Br)cn2)C(c2ccc(C)cc2)C2=C(CCCC2=O)N1 (stereo not given)	i
CC(=O)Nc1ccc(NC(=O)Nc2ccccc2)cc1	i
SMILES	ST2 inh
O=C1N=C(N2CCCC2)S/C1=C\c1ccccc1O	i
C=C(C)C(C)(C)C(=O)NCc1cccnc1Oc1ccccc1OC	i
COc1ccc(O)c(C(=O)CC(=O)c2ccccc2)c1	32%*
CC1=C(C(=O)Nc2ccc(Cl)cc2)C(c2ccc([N+](=O)[O-])cc2)n2ncnc2N1 (stereo not given)	i
CCOC(=O)c1c(NC(=O)COc2ccc(C(C)(C)C)cc2)sc2c1CCC2	i
COc1ccc(C2=NN(CN3C(=O)C(=O)c4ccccc43)C(c3ccc(OC)cc3)C2)cc1 (stereo not given)	36%*
COc1ccc(NC2=CC(=NS(=O)(=O)c3ccc(Cl)cc3)c3ccccc3C2=O)cc1	93%*
C=CC(C)(O)CC[C@H]1C(=C)CCC2[C@](C)(C(=O)O)CCC[C@@]21C (stereo not given in full)	i
CCSc1nnc2c(n1)OC(c1ccsc1)Nc1ccc(Br)cc1-2 (stereo not given)	i
CC(C)=CCCC12CCC(CO)(CO1)C(C)C2 (stereo not given)	i
CCOc1ccc(C2C(C(=O)Nc3ccc(C)cn3)=C(C)NC3=C2C(=O)CC(C)(C)C3)cc1 (stereo not given)	i
COc1ccc(-c2noc([C@@H]3C[C@H](NC(=O)NC(C)C)CN3C)n2)cc1	42%*
Cc1ccc(S(=O)(=O)Cc2noc([C@@H]3C[C@@H](O)CN3Cc3cc4ccccc4o3)n2)cc1	i
Cc1ccc(NS(=O)(=O)c2ccc([N+](=O)[O-])cc2)c(C)c1	i
O=S(=O)(c1ccccc1)c1ccccc1C(O)c1ccccc1 (stereo not given)	i
CC(=O)NC(=Nc1nc(C)c2cc(C)ccc2n1)NC(C)=O	i
COc1ccc2cc3cc(C(=O)N4CCN(C)CC4)sc3nc2c1	i
Cc1cccc(/C=C2\CS/C(=C\c3cccc(C)c3)C2=O)c1	55%*
CC(=O)N1CCC(C(=O)NC[C@@H]2C=C(C)[C@H](CC(=O)N3CCN(c4ccccn4)CC3)C[C@H]2C(C)C)CC1	i
O=[N+]([O-])c1ccc(CN2CCN(C3CCCC3)CC2)cc1	i
COc1ccc(/C=C2/C(C)=C(C#N)c3nc(N)c(C#N)c(C)c32)c(OC)c1	43%*
Clc1ccc(OC2=C(c3ccccc3)N3CCN=C3S2)cc1	45%*
CC1CCc2cc(F)ccc2N1S(=O)(=O)c1ccc([N+](=O)[O-])cc1 (stereo not given)	36%*
Cc1ccc(NC(=O)COc2nsnc2N2CCOCC2)cc1	i

Assay outcomes (PubChem)
